Bioassay records (PubChem BioAssay)
D2 antag = HTS Assay for Allosteric Antagonists of the Human D2 Dopamine Receptor: Primary Screen for Antagonists. HEK293 TREx D2 cells, calcium flux, dopamine EC80. inhibition, % at 10 µM. 340,000 compounds, 2% hits; in the data active = inhibition above about 30%; inactive = below that, where a call was filed; note: 0% is about no effect
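Calcium mobilization kinetics were recorded at 1 s intervals in tetracycline-induced HEK293 T-REx D2 cells, first for 180 s after compound addition and then 180 s after EC80 dopamine.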
D2 ag-1 = Beta-Arrestin HTS for Positive Allosteric Modulators of the Human D2 Dopamine Receptor: Agonists; activation, % (concentration not given with the values); DiscoveRx PathHunter D2 beta-arrestin, luminescence, 90 min; 100% = 57 uM dopamine signal; D(2) dopamine receptor (Homo sapiens), P14416; 360,000 compounds, 0.084% hits; in the data active = activation above about 40%; inconclusive = between about 15% and that limit
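Agonist mode: compounds alone added to overnight-plated D2 PathHunter cells for 90 min at 37 C, with 57 uM final dopamine (EC100) defining full response. Beta-arrestin recruitment detected by chemiluminescent reagent, read after 1 h at ambient temperature.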
D2 ag-2 = HTS Assay for Allosteric Agonists of the Human D2 Dopamine Receptor: Primary Screen for Agonists; AID 485358, 2010; activation, % at 2 µM; HEK293 T-REx D2 cells, calcium flux agonist mode; 340,000 compounds, 0.53% hits;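 active = activation over 3 SD above normal in the single-dose calcium agonist read, cut at about 30% in these data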; note: 0% is about no effect
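HEK293 Trex D2 cells, tetracycline-induced, o/n 30 C 5% CO2; no-wash Ca dye, RT 30–90 min; 10-cycle baseline, 23 nl cpd added, kinetic Ca read 180 s; agonist hits = positive Ca response.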
D2 PAM-1 = HTS Assay for Positive Allosteric Modulators of the Human D2 Dopamine Receptor: Primary Screen for Potentiators; AID 485347, 2010; 340,000 compounds, 0.34% hits; HEK293 T-REx D2, calcium flux, EC20 dopamine potentiation; potentiation, % at 10 µM; D(2) dopamine receptor (Homo sapiens), P14416;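 active = potentiation over 3 SD above the plate norm, cut at about 30% in these data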; note: 0% is about no effect
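Primary screen. Calcium kinetics in induced HEK293 T-REx D2 cells: compound pre-addition 180 s, EC20 dopamine, 180 s more.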
D2 PAM-2 = Beta-Arrestin HTS for Positive Allosteric Modulators of the Human D2 Dopamine Receptor: Potentiators | D(2) dopamine receptor (Homo sapiens), P14416 | DiscoveRx D2 beta-arrestin cells, luminescence, 90 min; 100% = 57 uM dopamine signal | potentiation, % (concentration not given with the values) | 360,000 compounds, 0.23% hits | AID 624464, 2012; in the data active = potentiation above about 50%; inconclusive = mostly about 30% to 49%
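PathHunter D2 cells, attached overnight at 37 deg C, received compound in DMSO plus dopamine at EC20 (50 nM final) for 90 min at 37 deg C. Beta-arrestin recruitment was read as luminescence after 1 h with detection reagent at ambient temperature.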
D3 arrestin ag = qHTS of D3 Dopamine Receptor Agonist: D3 Dopamine Receptor B-arrestin Agonist Confirmatory Assay; Potency, µM (titrated, usually from 76.9 µM), for the others: at the top dose activation, most hits filed as activators; AID 720506, 2013; 2,300 compounds, 4% hits; shares compounds with D2 ag-2; DiscoveRx D3 beta-arrestin cells, luminescence, 90 min;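 note: potency is the fitted concentration of half-maximal effect; 100% = dopamine control response; nearly all actives have a fitted effect of over 70% in size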
Target sequence (P35462 whole entry, looked up): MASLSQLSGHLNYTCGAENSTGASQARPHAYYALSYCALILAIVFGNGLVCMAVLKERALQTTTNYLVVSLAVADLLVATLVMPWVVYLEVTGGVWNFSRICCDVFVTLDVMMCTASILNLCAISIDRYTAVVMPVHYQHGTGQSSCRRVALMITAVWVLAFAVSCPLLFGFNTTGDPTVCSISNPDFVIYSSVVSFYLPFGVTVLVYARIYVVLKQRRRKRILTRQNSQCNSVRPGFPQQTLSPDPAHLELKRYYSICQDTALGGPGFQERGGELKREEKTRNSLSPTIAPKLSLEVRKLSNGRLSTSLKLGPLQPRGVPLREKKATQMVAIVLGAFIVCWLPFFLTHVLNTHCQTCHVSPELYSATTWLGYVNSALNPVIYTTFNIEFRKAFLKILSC
D2 ag-3 = qHTS of D3 Dopamine Receptor Agonist: D2 Dopamine Receptor B-arrestin Agonist Counterscreen; shares compounds with D2 ag-2; DiscoveRx PathHunter D2 beta-arrestin, luminescence, 90 min; response scale: percent relative to full dopamine signal; Potency, µM (doses to about 76.9 µM), inactives show at the highest dose activation, most hits filed as activators; 2,300 compounds, 5.9% hits; AID 720507, 2013; note: potency is the fitted concentration of half-maximal effect; % of control where 0% means no effect; nearly all actives have a fitted effect of over 70% in size
Starred values were filed as active, the others as inactive; u = inconclusive; x = no result shown. Rows were chosen to be rich in hits. Some 2.4% of all compounds tested hit in one or more screens of this group. Unless noted, calls come from the whole dose curve; as a rule, active = well fitted activation curve with a large enough effect; inconclusive = small, poorly fitted or top-dose-only effect; inactive = flat fitted curve, though single readings scatter.

SMILES | D2 antag | D2 ag-1 | D2 ag-2 | D2 PAM-1 | D2 PAM-2 | D3 arrestin ag | D2 ag-3
O=C(O)c1ccc(N/N=C/c2ccc(-c3cccc(Cl)c3)o2)cc1 | x | 12 | x | x | 3 | x | x
CC(C)(C)c1cc(CCC(=O)NNC(=S)NC(=O)c2ccccc2)cc(C(C)(C)C)c1O | x | -14 | x | x | -15 | 0% | -10%
Cc1ccc(C(=O)CCC(=O)NNC(=O)c2ccccc2O)cc1 | 10 | -2 | 0 | 10 | -1 | -5% | -2%
COCc1ccc(-c2c(-c3ccccc3OC)sc3cc4c(cc23)OCO4)cc1 | 40* | -2 | 0 | 8 | -6 | 1% | -3%
COC(=O)[C@@H](NC(=O)Nc1ccc(S(N)(=O)=O)cc1)C(C)C | 3 | -4 | 69* | -22 | -9 | -2% | 0%
O=C(Nc1ccccc1C(F)(F)F)c1cc(-c2cccc(O)c2)on1 | -15 | 0 | 1 | -10 | -7 | x | x
CCOc1ccc(S(=O)(=O)Nc2cccc(C(=O)N3CCN(c4cccc(OC)c4)CC3)c2)cc1 | x | u | x | x | -20 | u | 25%
O=S(=O)(c1ccc(OCC(O)CN2CCN(c3ccccc3)CC2)cc1)N1CCOCC1 (stereo unspecified) | 96* | 44* | 85* | -23 | 13 | u | 7.1µM*
COc1cc(-c2n[nH]c(=S)n2/N=C/c2cccn2C)cc(OC)c1OC | -28 | -6 | 13 | 13 | -11 | 25% | -16%
O=c1cc(-c2ccccc2)n2c(SCc3c(F)cccc3Cl)nnc2[nH]1 | x | x | 1 | 9 | x | x | x
CCN1CCN(C(=O)Cn2ncc3c4ccccc4n(Cc4c(C)cc(C)cc4C)c3c2=O)CC1 | x | x | -1 | 1 | x | x | x
COc1cc(C)ccc1OCCSc1nc2ccc(NC(C)=O)cc2s1 | x | x | -1 | 8 | x | x | x
CCCCCOc1ccccc1Cn1c(=O)oc2ccc(C)cc21 | x | x | 2 | -8 | x | x | x
CCOc1cc(Cn2c(-c3ccc(O)c(OCC)c3)nc3ccccc32)ccc1O | x | x | -5 | -1 | x | x | x
O=C(c1ccco1)N1CCN(C/C=C/c2ccccc2)CC1 | 1 | 41* | 89* | -28 | u | u | u
CC(/C=C/c1ccccc1)=N\NC(=S)NC(C)C | 2 | -9 | 31* | -17 | -22 | -4% | -6%
COCCN(C(=O)c1ccc(COc2ccccc2)o1)c1c(N)n(CC(C)C)c(=O)[nH]c1=O | -13 | 4 | 0 | 1 | -15 | -7% | -2%
CC(OC(=O)c1cc[n+]([O-])cc1)C(=O)Nc1ccc(C(N)=O)cc1 (stereo unspecified) | 28 | 2 | 1 | -6 | -13 | -1% | -4%
Cn1c2c(c(=O)n(C)c1=O)C(C(F)(F)F)(C(F)(F)F)N=C(c1ccc(Cl)cc1)N2 | 1 | 4 | 5 | 18 | u | u | 1%
Cc1cc(C(C)(C)C)c(O)c(C)c1CC1=NCCN1 | 64* | 9 | 72* | -30 | -17 | 3% | 14%
CCN(C(=O)COC(=O)CCCOc1ccccc1)c1c(N)n(Cc2ccccc2)c(=O)[nH]c1=O | -28 | 0 | 0 | -26 | -1 | -3% | -6%
CCN1CCN(C(=O)c2ccc3c(c2)N(Cc2ccc(Cl)cc2)C(=O)c2ccccc2S3(=O)=O)CC1 | x | x | x | -23 | x | x | x
CCOC(=O)N1CCC(NC(=O)c2cnn(-c3ccc(C)cc3)c2-n2cccc2)CC1 | x | x | -1 | -1 | x | x | x
COc1ccc(CCNC(=O)CCc2cn(Cc3ccc(F)cc3)c3ccccc23)cc1OC | x | x | -1 | 5 | x | x | x
Cc1ccc2c(c1)[C@H]1[C@H](CO2)[C@H](c2ccccc2)[C@]2(C)C(=O)N(Cc3ccc(Cl)cc3)CC(=O)N12 | -2 | -2 | 0 | 10 | -7 | -9% | -4%
SMILES | D2 antag | D2 ag-1 | D2 ag-2 | D2 PAM-1 | D2 PAM-2 | D3 arrestin ag | D2 ag-3
CN(C(=O)CSc1nc2ccc(NC(=O)c3ccco3)cc2s1)c1ccccc1 | x | x | 0 | 1 | x | x | x
COC(=O)c1ccc(NC(=O)CN2CCN(c3ccccn3)CC2)cc1 | 68* | 46* | 64* | -22 | 13 | -3% | u
COc1ccc(C(=O)N2CCN(C3CCC(c4ccccc4)CC3)CC2)cc1OC (stereo unspecified) | -2 | -3 | 1 | -19 | -16 | x | x
Cc1ccccc1NC(=O)Cc1nc(COC(=O)CCc2ccccc2)cs1 | 15 | -2 | -1 | 4 | 0 | x | x
COc1cc(OC)cc(C(=O)N2CCC(N3CCN(c4ccccc4)CC3)CC2)c1 | 37* | 4 | 43* | -15 | -27 | 27% | 23%
CCOC(=O)C1(CCOc2ccccc2)CCN(Cc2cnc(C)s2)CC1 | 6 | 3 | 1 | -21 | -10 | x | x
CC(=O)Nc1cccc(C(=O)/C=C/c2ccc(/C=C/C(=O)c3cccc(NC(C)=O)c3)cc2)c1 | 0 | x | 1 | -4 | x | x | x
CCC1(c2ccc(F)cc2)NC(=O)N(CC(=O)N2CCOCC2)C1=O (stereo unspecified) | 13 | -1 | -1 | -7 | -1 | x | x
CCN(CC)C(=O)c1[nH]cnc1C(=O)N[C@@H](C)C(=O)OC(C)(C)C | 29 | -3 | 5 | -8 | -11 | -5% | -4%
CCOC(=O)c1c(C)n(C)c2ccc(OCC(O)CN3CCN(C)CC3)cc12 (stereo unspecified) | -1 | -7 | 0 | 3 | -9 | x | x
O=C(CN1CCN(c2ccccn2)CC1)Nc1cccc(F)c1 | -19 | 4 | 27 | -5 | -4 | 3% | -1%
Cc1ccc2[nH]c3c(c2c1)CN(C(=O)CN1CCN(c2ccccn2)CC1)CC3 | 8 | 9 | 31* | -9 | 3 | 26% | 18%
Cc1ccc(CN2CCN(c3cccc4[nH]ccc34)CC2)cc1 | 72* | u | 73* | -21 | -25 | -5% | u
COCCCNC(=O)c1sc2nc(C)c(C(=O)Nc3ccc(C)cc3C)c(-c3ccccc3Cl)c2c1N | x | x | -1 | 15 | x | x | x
O=C(NCCN1CCN(c2ccccc2Cl)CC1)Nc1ccccc1 | 52* | 6 | 67* | -24 | -9 | 17% | 10%
